Results as given in ChEMBL document CHEMBL1157539, “Thousands of chemical starting points for antimalarial lead identification” (Nature, 2010).

system: Plasmodium falciparum; assay: GSK_TCMDC: Inhibition of Plasmodium falciparum 3D7 in whole red blood cells, using parasite LDH activity as an index of growth. Test compounds present at 2uM; format: functional

SMILES | Inhibition
Cc1ccc(Nc2nnc(SCC(=O)Nc3ccc(CN4CCCC4)cc3)s2)cc1 | 91%
O=C(O)C(F)(F)F.Oc1ccc(CCCNc2nc(NCc3cccc4ccccc34)nc(N3CCNCC3)n2)cc1 | 100%
CCN(CC)/C(=N\C(=N)NCCCCCCNC(=N)/N=C(\Nc1ccc(Cl)cc1)N(CC)CC)Nc1ccc(Cl)cc1 | 97%
O=C(/C=C/c1ccc(Cl)c(Cl)c1)NCCCCCN1CCC(CCNC(=O)Cc2ccc(Cl)cc2)CC1 | 83%
O=C(O)C(F)(F)F.O=[N+]([O-])c1cccc(CNCC2CCN(Cc3ccc(C(F)(F)F)cc3)CC2)c1 | 100%
CC(=O)Nc1ccc(OCCN(Cc2ccccc2C(F)(F)F)c2ccc(C#N)c(C(F)(F)F)c2)c(Cl)c1 | 98%
NS(=O)(=O)c1cccc(Nc2nccc(-c3cnn4ncccc34)n2)c1 | 89%
COc1cccc(-c2cnc(N)c(-c3nc4ccc(F)cc4[nH]3)c2)c1.Cl | 97%
CCOc1ccc(C(C)NC(=O)C2COc3ccccc3O2)cc1OCC (centres undefined) | 100%
Cc1c(C(=O)C2CC2CN2CCC(N3CCCCC3)CC2)sc2ccccc12 (centres undefined) | 94%
Br.CC1(C)N=C(N)N=C(N)N1OCCCOc1cccc(C(=O)O)c1 | 94%
CC(=O)Nc1ccc(CN2CCCN(c3cc(NC(=O)c4cccc(C)c4)ccn3)CC2)cc1.O=C(O)C(F)(F)F | 92%
COc1cccc(CN2Cc3ccccc3OC3(CCN(Cc4c[nH]c5cnccc45)CC3)C2)c1.O=C(O)C(F)(F)F | 83%
O=C(/C=C/c1cccc2c1OCO2)Nc1ccnc2ccncc12 | 90%
